Test results reported in PubChem BioAssay (NCI).
Compounds without any hit were thinned out: in the full panel of roughly 83,000, 20% have a hit.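 Activity criterion: percent growth below 10, measured after cells in 96-well plates were exposed to a single compound concentration for 48 hours.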 A number with no mark means an inactive call. Calls of active or inactive are those of the source.

Experiments:
Test in all cases: NCI-60 one-dose screen, 48 h (100 = growth as untreated, 0 = no growth, -100 = all killed)
Details in all cases: 10 µM unless noted
SR leukemia = system: SR leukemia
RPMI-8226 leukemia = system: RPMI-8226 leukemia
OVCAR-8 ovarian = system: OVCAR-8 ovarian
OVCAR-5 ovarian = system: OVCAR-5 ovarian
OVCAR-4 ovarian = system: OVCAR-4 ovarian
SK-OV-3 ovarian = system: SK-OV-3 ovarian
IGROV1 ovarian = system: IGROV1 ovarian
OVCAR-3 ovarian = system: OVCAR-3 ovarian
HS 578T breast = system: HS 578T breast
NCI/ADR-RES ovarian = system: NCI/ADR-RES ovarian
T-47D breast = system: T-47D breast
BT-549 breast = system: BT-549 breast
MDA-MB-435 melanoma = system: MDA-MB-435 melanoma
SW-620 colon = system: SW-620 colon
MCF7 breast = system: MCF7 breast
HCT-116 colon = system: HCT-116 colon
HCC-2998 colon = system: HCC-2998 colon
KM12 colon = system: KM12 colon

SMILES: O=C(O)c1ccc[n+](CC(=O)N2CCN(c3cc4c(cc3F)c(=O)c(C(=O)O)cn4C3CC3)CC2)c1
- growth (SR leukemia): 17.2%
- growth (RPMI-8226 leukemia): 75.4%
- growth (OVCAR-8 ovarian): 79.7%
- growth (OVCAR-5 ovarian): 107%
- growth (OVCAR-4 ovarian): 60.4%
- growth (SK-OV-3 ovarian): 109%
- growth (IGROV1 ovarian): 95.8%
- growth (OVCAR-3 ovarian): 55.6%
- growth (HS 578T breast): 87.9%
- growth (NCI/ADR-RES ovarian): 94.7%
- growth (T-47D breast): 85.9%
- growth (BT-549 breast): 75.1%
- growth (MDA-MB-435 melanoma): 67.4%
- growth (SW-620 colon): -3.29% (active)
- growth (MCF7 breast): 50.9%
- growth (HCT-116 colon): 23.9%
- growth (HCC-2998 colon): 111%
- growth (KM12 colon): 92.2%

SMILES: Cc1ccccc1CNc1ccc(N2CCOCC2)cc1
- growth (SR leukemia): 86.3%
- growth (RPMI-8226 leukemia): 110%
- growth (OVCAR-8 ovarian): 96.3%
- growth (OVCAR-5 ovarian): 103%
- growth (OVCAR-4 ovarian): 87.7%
- growth (SK-OV-3 ovarian): 131%
- growth (IGROV1 ovarian): 108%
- growth (OVCAR-3 ovarian): 101%
- growth (HS 578T breast): 108%
- growth (NCI/ADR-RES ovarian): 99.2%
- growth (T-47D breast): 106%
- growth (BT-549 breast): 102%
- growth (MDA-MB-435 melanoma): 102%
- growth (SW-620 colon): 98%
- growth (MCF7 breast): 102%
- growth (HCT-116 colon): 104%
- growth (HCC-2998 colon): 105%
- growth (KM12 colon): 100%

SMILES: CC(C)(C)CC(C)(C)Nc1c(-c2ccc3c(c2)OCO3)nc2cnccn12
- growth (SR leukemia): 73.1%
- growth (RPMI-8226 leukemia): 69.7%
- growth (OVCAR-8 ovarian): 95.1%
- growth (OVCAR-5 ovarian): 91.2%
- growth (OVCAR-4 ovarian): 86.9%
- growth (SK-OV-3 ovarian): 92%
- growth (IGROV1 ovarian): 72.1%
- growth (OVCAR-3 ovarian): 92.5%
- growth (HS 578T breast): 88.5%
- growth (NCI/ADR-RES ovarian): 87.7%
- growth (T-47D breast): 84.2%
- growth (BT-549 breast): 82.2%
- growth (MDA-MB-435 melanoma): 99.1%
- growth (SW-620 colon): 109%
- growth (MCF7 breast): 74.1%
- growth (HCT-116 colon): 5.36% (active)
- growth (HCC-2998 colon): 93.7%
- growth (KM12 colon): 96.2%

SMILES: Cc1ccc(-c2csc(/N=C3\C(=O)Nc4ccccc43)n2)cc1
- growth (SR leukemia): -30.2% (active)
- growth (RPMI-8226 leukemia): -20.2% (active)
- growth (OVCAR-8 ovarian): 16.3%
- growth (OVCAR-5 ovarian): 60.8%
- growth (OVCAR-4 ovarian): 36%
- growth (SK-OV-3 ovarian): 32.4%
- growth (IGROV1 ovarian): 25.3%
- growth (OVCAR-3 ovarian): -10.7% (active)
- growth (HS 578T breast): 31.2%
- growth (NCI/ADR-RES ovarian): 81%
- growth (T-47D breast): 20%
- growth (BT-549 breast): 23.6%
- growth (MDA-MB-435 melanoma): 12.9%
- growth (SW-620 colon): 19.4%
- growth (MCF7 breast): 6.92% (active)
- growth (HCT-116 colon): 4.56% (active)
- growth (HCC-2998 colon): 6.25% (active)
- growth (KM12 colon): 15.2%

SMILES: O=C1Nc2ccccc2/C1=N/c1nc(-c2ccc(Cl)cc2)cs1
- growth (SR leukemia): 60.1%
- growth (RPMI-8226 leukemia): 39.3%
- growth (OVCAR-8 ovarian): 54.6%
- growth (OVCAR-5 ovarian): 98.9%
- growth (OVCAR-4 ovarian): 67.7%
- growth (SK-OV-3 ovarian): 57.8%
- growth (IGROV1 ovarian): 66.7%
- growth (OVCAR-3 ovarian): 64.9%
- growth (HS 578T breast): 71.6%
- growth (NCI/ADR-RES ovarian): 88.9%
- growth (T-47D breast): 43.4%
- growth (BT-549 breast): 63.8%
- growth (MDA-MB-435 melanoma): 72.4%
- growth (SW-620 colon): 68.5%
- growth (MCF7 breast): 52.6%
- growth (HCT-116 colon): 59.1%
- growth (HCC-2998 colon): 86.4%
- growth (KM12 colon): 70.8%

SMILES: S=c1[nH]cccc1-c1nnc2n1Nc1nc3ccc(Cl)cc3cc1CS2
- growth (SR leukemia): 85.6%
- growth (RPMI-8226 leukemia): 98.1%
- growth (OVCAR-8 ovarian): 102%
- growth (OVCAR-5 ovarian): 95.3%
- growth (OVCAR-4 ovarian): 101%
- growth (SK-OV-3 ovarian): 94.3%
- growth (IGROV1 ovarian): 90.1%
- growth (OVCAR-3 ovarian): 105%
- growth (HS 578T breast): 89.3%
- growth (NCI/ADR-RES ovarian): 99.3%
- growth (T-47D breast): 89.5%
- growth (BT-549 breast): 96.3%
- growth (MDA-MB-435 melanoma): 103%
- growth (SW-620 colon): 98.8%
- growth (MCF7 breast): 86.5%
- growth (HCT-116 colon): 86.6%
- growth (HCC-2998 colon): 106%
- growth (KM12 colon): 104%

SMILES: COc1ccc2c(Nc3ccc(NS(C)(=O)=O)cc3)c3ccccc3nc2c1
- growth (SR leukemia): -11.6% (active)
- growth (RPMI-8226 leukemia): 1.1% (active)
- growth (OVCAR-8 ovarian): 8% (active)
- growth (OVCAR-5 ovarian): 4.43% (active)
- growth (OVCAR-4 ovarian): 11.8%
- growth (SK-OV-3 ovarian): 20.5%
- growth (IGROV1 ovarian): 3.52% (active)
- growth (OVCAR-3 ovarian): -22.3% (active)
- growth (HS 578T breast): -17.1% (active)
- growth (NCI/ADR-RES ovarian): 32.7%
- growth (T-47D breast): 2.85% (active)
- growth (BT-549 breast): 49.9%
- growth (MDA-MB-435 melanoma): -11.1% (active)
- growth (SW-620 colon): -31% (active)
- growth (MCF7 breast): 11.1%
- growth (HCT-116 colon): 2.19% (active)
- growth (HCC-2998 colon): -60.9% (active)
- growth (KM12 colon): -13.2% (active)

SMILES: O=C(CCN1CCCC1)Nc1ccc2c(Nc3ccccc3)c3ccccc3nc2c1
- growth (SR leukemia): -14.9% (active)
- growth (RPMI-8226 leukemia): -27.3% (active)
- growth (OVCAR-8 ovarian): 7.5% (active)
- growth (OVCAR-5 ovarian): 20%
- growth (OVCAR-4 ovarian): -4.97% (active)
- growth (SK-OV-3 ovarian): 23.8%
- growth (IGROV1 ovarian): 13.5%
- growth (OVCAR-3 ovarian): -25% (active)
- growth (HS 578T breast): 32.2%
- growth (NCI/ADR-RES ovarian): 47.1%
- growth (T-47D breast): 18.6%
- growth (BT-549 breast): 41%
- growth (MDA-MB-435 melanoma): -93.5% (active)
- growth (SW-620 colon): -27.9% (active)
- growth (MCF7 breast): -13.5% (active)
- growth (HCT-116 colon): -45.4% (active)
- growth (HCC-2998 colon): -74.1% (active)
- growth (KM12 colon): 16.1%
